The text below walks through data of PubChem BioAssay AID1508600 (Functional Genomics Laboratory (NCATS/FGL), 2020).

Out of some 53,000 sequences screened, about 3,700 (7%) were called active. Many of the other results were omitted from the sample, so actives are more common in it than they were. A number with no mark means an inactive call.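 Rule for the calls: active = gene knockdowns whose robust z-score for IL-1 alpha signal is at least 2 or at most -2, so actives lie on both sides; inactive = the rest.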

This experiment can be described thus: Components of the Cytosolic LPS Sensing Pathway: Gene Identification via Genome-wide siRNA Screen.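 Note: robust z of the log signal after scaling to non-targeting control siRNA wells of the plate.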 Conditions: RAW264.7 macrophages, IL-1a HTRF, actives lie on both sides, screened at 100 nM (by protocol), cells primed 5 h with Pam3CSK4 first. Put shortly: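 RAW264.7 mouse macrophages reverse-transfected with single siRNAs (100 nM final) for 48h, primed with Pam3CSK4 for 5 hours, then transfected with LipidA for 24 hour. Supernatant IL-1a read by HTRF; values normalized to negative-control median, log-transformed robust z-scores.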
Background: TR-FRET usually uses a lanthanide donor and a delayed reading to cut background.
In the case of CCGCGUGUUCCUUCUGAUUTT against S1pr3, the z-score was 1.43.

On to GGAGGAAAGUUGUAUUUGATT against Nudt7, for which the z-score was 0.148.

Regarding GGCACUAAUGGAGAGACUGTT against Nr6a1, the z-score is 3.53 (active).

On to GGAUCGCUUAGUCUCAUGATT against Inip, for which the z-score was -0.493.

Regarding GGUUAUGCCUUCAGUGAAGTT against Prep, the z-score was -0.14.

With CGCACUUUGGCUUGUAAUUTT against Smad6, the z-score is 0.327.

GGCCUCAAGUUGCUAUGCCTT against Mlxipl: the z-score was -0.2.

In the case of GGAUUACCUAAAUUUAGGATT against Hfm1, the z-score was 0.14.

In the case of GGAAUACAAAGAUAGCUUCTT against Atrn, the z-score is 0.786.

Turning to GCCCGCAUUCUUAUUCGAUTT against Tmem64, the z-score is -1.13.

Turning to GGCAACAUCACUGAGUAUCTT against Glg1, the z-score was 0.57.

Consider GGUGCAGCACUUCAAAGUGTT against Grap, for which the z-score was 2.41 (active).

For GGCGAUUCUGGCUCUCUUUTT against Commd9, the z-score is 1.28.

With “GGUGCUGGAUGAAUUUGGGTT against Zp1”, the z-score is -0.416.

CCCUAUUGUCAAUAUUCUATT against Nr1h5: the z-score is 0.492.

As to CCAGCUCUCGAUUCCAUCATT against Fem1a, the z-score was 0.615.

Take GGCCCUAGAAAUAAUCUGCTT against Anks4b: the z-score is 0.0338.

Take GGUCUUUGAGUCUACACAGTT against Pde4dip: the z-score was -2.52 (active).

CCUUAGGAUAGAAACAAAGTT against Mypn: the z-score is 1.01.

Consider GCCUGGUUAUUAAUUUAUCTT against Dzank1, for which the z-score was -0.724.

Regarding CCUAUCAAACUGACUUCAUTT against Castor2, the z-score was 0.309.

Regarding GCGGUUAGCACAAUGUGAATT against Ppp2cb, the z-score is -0.577.

As for GGUUUCUUCAUCUUGUAUUTT against Gjd4, the z-score is 0.184.

Regarding GGUUGACUGAAUGAUGGAATT against Tcl1b3, the z-score is -0.724.

With GGAAAUUUCAGAGCUCAAGTT against Trpc2, the z-score was -2.81 (active).

Turning to GGUCUACGUAGAGGAGCUGTT against Mrpl28, the z-score was 1.04.

For GCAAAUUUUAUAUGCGACUTT against Glipr1, the z-score was -0.561.

Turning to GGUACUUCCUCAUUUACCUTT against Zdhhc4, the z-score is 0.541.

As to GCGCAAAGUCGAAUCCAGUTT against Vgll1, the z-score is -0.156.

Turning to GCCGUUUGUACCUUGUCAGTT against 4933430I17Rik, the z-score is -3.01 (active).

Take CCUGAACAUGAGUUAAAAGTT against Lmo4: the z-score was 0.156.

In the case of GGACACCAUUGGCUCCUUATT against Tmub1, the z-score is 1.63.

In the case of GGCAGAAACGUGGACUAAATT against Mmp12, the z-score was -1.29.

As for GGAAGCAAGGAAAAUCAUGTT against Lpo, the z-score was -0.289.

For the sequence GUCACUCUUUUUUAUGGAATT against Olfr485, the z-score was -1.48.

For the sequence “GGAAAAGUCCAAGUUUGAATT against Hmgb2”, the z-score was -0.104.

For the sequence AAGCUUCAACAUCAGUUUGTT against Olfr1392, the z-score was -1.54.

In the case of GGAUAAAAUUGCUUUACUGTT against Srek1ip1, the z-score was 2.63 (active).

Regarding GCCAACCUUCAAGGAAUAUTT against Cyp2b10, the z-score was 1.4.

Take GCUUUUAGAAUAAAGCUGATT against Fgl2: the z-score was 0.75.

As to GCAGGAGAACUUUUUUAGUTT against Hus1, the z-score is -1.01.

For the sequence GGAAGUUGGUUAUACUCGUTT against Lins1, the z-score is 0.822.

On to GGACCUGGUUCAGGUAUCATT against Col6a3, for which the z-score was -2.17 (active).

For the sequence CCGUUGCCUGAUAAGUUCUTT against Klf3, the z-score is 0.576.

For GGGUUAGAGUAAGGUAUUATT against Tsn, the z-score is -0.879.

GCAUUAACUGUCUUGAUCCTT against Olfr356: the z-score is 1.41.

As for CGGUAGAGUCAGCAUUUGATT against Sez6, the z-score is -0.231.

Take GGCUAUUGUGGAGAAGAUCTT against Cblif: the z-score was -2.07 (active).

With GGGCCAAUUCUGAAACUUGTT against Il1f5, the z-score is 0.669.

Turning to GGUGAUGGGCAAGGUGUUCTT against Syvn1, the z-score is 0.25.

As for GGGAAUCAAAGGCUUUGGGTT against Ms4a1, the z-score is -1.15.

Turning to GCUCUAUGAGAGUAUAUUATT against Tamm41, the z-score is -0.495.

As to GGACAACCAAAAUGCAUUUTT against Zic3, the z-score was 0.517.

As to GCUUGUGCGAGUGUUGGAUTT against Has1, the z-score was 2.21 (active).

As to GCCUCGAUUGGCCACAUUUTT against Atp5l, the z-score is 4.61 (active).

As to GCUCACUUGAUUCUGGUAATT against Ifnz, the z-score is 0.416.

Consider GCAGACAGAGUUUUAACGUTT against Fancl, for which the z-score is -0.381.

As to CCCUAUAAGCAACUUAUGCTT against Tor1aip1, the z-score was -0.115.

Consider GCAUUGGCAGACCCGAGUUTT against Pir, for which the z-score was 0.238.

In the case of GGAGAGAUGCCUUUUAAGUTT against Zfp954, the z-score is -0.252.

GCUCGAGGCUUAGAAGACUTT against Hspb3: the z-score is 2.23 (active).

Take CCAGCUUUUACCUAAUACCTT against Ggt1: the z-score is 0.0683.

For GGGAAUUGAUGAAAGCUCUTT against Gigyf2, the z-score is -0.369.

For the sequence CCUUAUUGAGACGAAUACGTT against Fastkd1, the z-score is -0.958.

Turning to GGAGCUGUAAAGGCUACAATT against Sulf2, the z-score is 4.14 (active).

CCUUGCCUUUACUACCAGUTT against Olfr15: the z-score is -0.187.

For the sequence GCAUCCUUCUGAGUUGAUGTT against Tollip, the z-score is -1.02.

With GGGCAAUGAAUGACAUUGGTT against Gabrd, the z-score was -0.368.

Regarding GCUUUUAAAGCAUGGGCAGTT against Alb, the z-score is 2.44 (active).
